RTF Ca sens inh = cardiac RTF calcium desensitization. P19429+P45379. AID 493244. 340,000 compounds, 0.12% hits. inhibition, % at 7.15 µM. IANBD-labeled cardiac RTF, Ca2+ fluorescence;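 active = inhibition above the mean inhibition of all tested compounds plus 3 SD, cut at about 17% in these data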;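 also: assay run at fixed EC70 calcium of 1.6 mM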
Keap1-Nrf2 PPI = Keap1-Nrf2 (human) interaction inhibition. Q14145. inhibition, % at 9.4 µM. 340,000 compounds, 0.15% hits. Keap1 Kelch-Nrf2 peptide fluorescence polarization, 1536-well; in the data active = inhibition above about 12%;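 also: human Keap1 Kelch domain with fluorescein labeled Nrf2 9mer peptide probe; 0% = neutral control wells and 100% = peptide positive control; higher means more block of Keap1 binding to Nrf2 peptide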
Target sequence (Q14145 whole entry, looked up, the tested form may be a part): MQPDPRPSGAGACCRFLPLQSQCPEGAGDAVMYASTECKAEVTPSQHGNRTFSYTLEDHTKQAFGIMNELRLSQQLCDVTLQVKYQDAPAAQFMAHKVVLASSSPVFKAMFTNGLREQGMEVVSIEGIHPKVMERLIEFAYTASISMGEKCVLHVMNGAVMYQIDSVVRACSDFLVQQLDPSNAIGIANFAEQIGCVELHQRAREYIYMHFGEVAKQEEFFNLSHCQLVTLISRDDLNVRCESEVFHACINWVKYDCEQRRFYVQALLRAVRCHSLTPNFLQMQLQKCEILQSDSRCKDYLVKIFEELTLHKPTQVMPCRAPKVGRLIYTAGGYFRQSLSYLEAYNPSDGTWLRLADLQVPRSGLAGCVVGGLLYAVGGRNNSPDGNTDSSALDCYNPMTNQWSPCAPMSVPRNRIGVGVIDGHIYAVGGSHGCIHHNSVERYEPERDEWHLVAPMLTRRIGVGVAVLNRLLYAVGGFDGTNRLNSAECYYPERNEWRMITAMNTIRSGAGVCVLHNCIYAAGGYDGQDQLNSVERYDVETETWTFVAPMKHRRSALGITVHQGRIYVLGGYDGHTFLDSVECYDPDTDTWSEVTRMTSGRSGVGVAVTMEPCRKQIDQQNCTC
IDE cell inh = inhibitors of human insulin-degrading enzyme in cells; P14735; HEK cells, FAbetaB cleavage, fluorescence polarization; inhibition, % at 5.59 µM; 320,000 compounds, 0.41% hits; AID 434962;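 active = percent inhibition above the average of all tested compounds plus 3 SD, set per screening campaign, cut at about 16% in these data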;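 also: IDE supplied by intact live HEK cells; FP after avidin binding of uncleaved biotin substrate so inhibition keeps polarization high; 0% = DMSO wells and 100% = 60 µM reference IDE inhibitor Ii1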
LANA DNA inh = inhibitors of KSHV LANA C-terminal domain DNA binding. MBP-C-LANA/FAM-LBS DNA binding, fluorescence polarization. inhibition, % at 9 µM. 340,000 compounds, 0.078% hits;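 active = highest replicate inhibition at or above 60% at 9 µM, even if other replicates fall short; inactive = all replicates below 60% inhibition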;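 also: 0% = neutral control wells and 100% = 4 µM acridine orange control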
cardiac RTF act = cardiac RTF calcium sensitization. IANBD-labeled TnC RTF fluorescence at EC20 calcium; 0% EC20 calcium, 100% full calcium. activation, % at 7.2 µM. 340,000 compounds, 0.24% hits;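 active = activation above the mean over all tested compounds plus 3 SD, cut at about 30% in these data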;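 also: rise in fluorescence read as greater calcium sensitivity of cardiac thin filaments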
IDE act = boosts human insulin-degrading enzyme activity in HEK cells | P14735 | FAbeta-B cleavage, fluorescence polarization; 0% vehicle, 100% cell-free pure enzyme wells | activation, % at 5.96 µM | 340,000 compounds, 0.073% hits | AID 493087;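 active = activation above the mean of all tested compounds plus 3 SD, set per screening campaign, cut at about 17% in these data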
RTF inh confirm = cardiac RTF calcium sensitivity inhibition, confirmation | AID 504635 | inhibition, % at 7.15 µM | shares compounds with RTF Ca sens inh | reconstituted cardiac thin filaments, calcium sensitivity fluorescence | 360 compounds, 8% hits; in the data active = inhibition above about 18%
Numbers without * were called inactive. Only some compounds are listed: those with a hit (about 0.81% of all), similar ones and a draw of the others.

`CN1CCN(C(=O)c2cccc(NS(=O)(=O)c3ccc(Br)cc3)c2)CC1` gave RTF Ca sens inh 1.5, Keap1-Nrf2 PPI 0.1, IDE cell inh -0.3, LANA DNA inh 0.5, cardiac RTF act 1.6 and IDE act -4.3.
Screening CCN(CC)S(=O)(=O)c1ccc(N2CCCCC2)c(NC(=O)/C(C#N)=C/c2ccc(OC)cc2)c1 returned RTF Ca sens inh 0.6, Keap1-Nrf2 PPI -0.1, IDE cell inh 3.7, LANA DNA inh -1.0, cardiac RTF act 1.6 and IDE act 3.0.
`O=c1cc2oc3cc(O)c(O)cc3c(-c3ccccc3[N+](=O)[O-])c-2cc1O` gave RTF Ca sens inh 29.4*, Keap1-Nrf2 PPI 2.0, IDE cell inh -0.2, LANA DNA inh 25.9, cardiac RTF act -38.4, IDE act 4.1 and RTF inh confirm 55.8*.
For COc1cc(OC)c(/C=C2\SC(=O)N(CC(=O)Nc3ccccc3F)C2=O)c(OC)c1 the results were RTF Ca sens inh -2.8, Keap1-Nrf2 PPI 1.2, IDE cell inh -6.5, LANA DNA inh 1.5, cardiac RTF act -0.7 and IDE act 2.1.
Screening O=C(O)c1ccc(-n2cccc2/C=C2/NC(=O)N(c3ccccc3)C2=O)cc1 returned RTF Ca sens inh 17.2*, Keap1-Nrf2 PPI 3.8, IDE cell inh 6.9, LANA DNA inh 45.8, cardiac RTF act -7.2, IDE act 2.9 and RTF inh confirm 6.6.
O=C(NCCCn1ccnc1)C(Cc1ccccc1)N1C(=O)c2ccccc2C1=O (stereo not drawn) was read as RTF Ca sens inh 5.4, Keap1-Nrf2 PPI -2.4, IDE cell inh -2.8, LANA DNA inh -0.3, cardiac RTF act -4.5 and IDE act 6.4.
For O=C(CNC(=O)c1ccc2ccccc2c1)NC1CCCCC1 the results were RTF Ca sens inh -2.2, Keap1-Nrf2 PPI 3.1, IDE cell inh 1.9, LANA DNA inh -0.2, cardiac RTF act -3.0 and IDE act 3.8.
CCN(CC(=O)Nc1c(F)cccc1F)C(=O)CCCOc1ccccc1 was read as RTF Ca sens inh -7.3, Keap1-Nrf2 PPI -1.7, LANA DNA inh -1.2, cardiac RTF act -6.6 and IDE act 0.9.
O=C(O)c1ccc(-n2cccc2/C=C2/NC(=O)N(c3cccc(Cl)c3)C2=O)cc1 was read as RTF Ca sens inh -1.5, Keap1-Nrf2 PPI -1.5, LANA DNA inh 52.1, cardiac RTF act -5.2 and IDE act -1.2.
`COCCn1c(SCC(=O)Nc2ccc(NC(C)=O)cc2)nc2c([nH]c3ccccc32)c1=O` gave RTF Ca sens inh 19.0*, Keap1-Nrf2 PPI -0.9, IDE cell inh -2.1, LANA DNA inh 1.1, cardiac RTF act 0.1, IDE act -2.7 and RTF inh confirm -5.2.
COc1ccc(C2=NOC(C(=O)NCCCn3ccnc3)C2)cc1 (stereo not drawn) was read as RTF Ca sens inh 18.1*, Keap1-Nrf2 PPI 1.7, IDE cell inh -1.0, LANA DNA inh -0.2, cardiac RTF act 1.3, IDE act 2.4 and RTF inh confirm -6.1.
COc1cc(/C=C2\SC(=S)N(C(C(=O)O)c3ccccc3)C2=O)cc(OC)c1OC (stereo not drawn) was read as RTF Ca sens inh 28.0*, Keap1-Nrf2 PPI -0.4, IDE cell inh 3.6, LANA DNA inh -0.6, cardiac RTF act 11.0, IDE act 2.8 and RTF inh confirm -3.6.
`O=C(NC1CCCC1)c1ccc2nc(-c3ccco3)c(-c3ccco3)nc2c1` gave RTF Ca sens inh 17.8*, Keap1-Nrf2 PPI 0.8, IDE cell inh -0.9, LANA DNA inh 2.8, cardiac RTF act -19.7, IDE act 1.1 and RTF inh confirm -7.0.
Screening COc1ccc(C2c3ccc(O)cc3Oc3ncn(CCN4CCOCC4)c(=N)c32)cc1OC (stereo not drawn) returned RTF Ca sens inh -20.7, Keap1-Nrf2 PPI 8.2, IDE cell inh 3.3, LANA DNA inh 23.9, cardiac RTF act 25.4 and IDE act 4.7.
`O=C(O)c1ccc(-n2cccc2/C=C2/SC(=O)N(CC(=O)N3CCCC3)C2=O)cc1` gave RTF Ca sens inh 26.0*, Keap1-Nrf2 PPI 3.4, IDE cell inh 2.8, LANA DNA inh 64.1*, cardiac RTF act -8.4, IDE act 5.8 and RTF inh confirm 7.6.
For COc1cccc(-n2c(SCc3cc(=O)oc4cc(O)c(O)cc34)nc3ccccc3c2=O)c1 the results were RTF Ca sens inh 17.0*, Keap1-Nrf2 PPI 0.9, IDE cell inh 3.7, LANA DNA inh 2.5, cardiac RTF act -19.8, IDE act 0.3 and RTF inh confirm -2.4.
Screening CCCC(c1nnnn1C(C)(C)CC)N1CCN(C(=O)c2ccco2)CC1 (stereo not drawn) returned RTF Ca sens inh -5.9, Keap1-Nrf2 PPI -0.6, IDE cell inh -1.6, LANA DNA inh 0.5, cardiac RTF act -0.6 and IDE act 0.7.
`CCCCN(C)CCC(=O)Nc1ccc(F)c(F)c1` gave RTF Ca sens inh 17.1*, Keap1-Nrf2 PPI 5.4, IDE cell inh 0.1, LANA DNA inh 1.1, cardiac RTF act -3.0, IDE act 2.7 and RTF inh confirm 0.6.
Screening COc1ccc(CNc2ncnc3c2[nH]c2cc(OC)c(OC)cc23)cc1 returned RTF Ca sens inh 1.0, Keap1-Nrf2 PPI -4.2, IDE cell inh 2.5, LANA DNA inh 0.3, cardiac RTF act -2.6 and IDE act 0.6.
For C#CCOCCOCCOCCNc1nc(N2CCN(C(=O)CCCCCCCCCCNC(=O)[C@H]([C@@H](C)CC)n3cc(CCCCN=C(N)N)nn3)CC2)nc(N2CCN(C(=O)CCCCCCCCCCNC(=O)[C@H](CCCCN)n3cc(C)nn3)CC2)n1 the results were IDE cell inh -3.5.
Screening O=C(NCc1ccc(F)cc1)c1cc(C(=O)C2CC2)c[nH]1 returned RTF Ca sens inh 0.2, Keap1-Nrf2 PPI -4.4, IDE cell inh 0.1, LANA DNA inh 0.1, cardiac RTF act -3.1 and IDE act -0.8.
`O=C(O)CSc1nc2sc3c(c2c(=O)n1Cc1ccccc1)CCCCC3` gave RTF Ca sens inh -5.4, Keap1-Nrf2 PPI 2.0, IDE cell inh -0.9, LANA DNA inh -2.1, cardiac RTF act 9.5 and IDE act 0.9.
`CC1(C)CC(=O)C2=C(C1)Nc1ccccc1NC2c1cccs1` (stereo not drawn) gave RTF Ca sens inh 18.9*, Keap1-Nrf2 PPI -3.7, IDE cell inh -1.8, LANA DNA inh -0.1, cardiac RTF act -4.3, IDE act -4.1 and RTF inh confirm -1.3.
`COCc1nnc(NC(=O)c2ccc(S(=O)(=O)N(CC(C)C)CC(C)C)cc2)o1` gave RTF Ca sens inh 188.8*, Keap1-Nrf2 PPI -6.2, IDE cell inh 2.9, LANA DNA inh 0.4, cardiac RTF act -0.1, IDE act -0.1 and RTF inh confirm -0.6.
CN(NC(=O)COc1ccccc1)C1=NS(=O)(=O)c2ccccc21 was read as RTF Ca sens inh 29.9*, IDE cell inh 6.7, LANA DNA inh -6.4, cardiac RTF act 2.5, IDE act 3.9 and RTF inh confirm -3.5.
For O=C1CSC(c2cccc([N+](=O)[O-])c2)N1c1c(F)cccc1F (stereo not drawn) the results were RTF Ca sens inh 21.5*, Keap1-Nrf2 PPI -2.8, IDE cell inh 8.4, LANA DNA inh -0.6, cardiac RTF act 2.7, IDE act 5.4 and RTF inh confirm -5.6.
